# Measurements as given in article PMC11062922 (Nature Chemical Biology, 2023).
# Where two headings read alike, the source gives them in different places.
# Assays:
# Design in all cases: species or system human, MV4-11 + K-562 + COLO205 + SK-N-BE2 + OVCAR-8
# COX5A = settings: read-out: apparent Kd; compound concentrations: 100 nM and 1000 nM (sheet 'Samples'), CATDS: 4.9189359622159999E-2; n = 1
# DCTPP1 = settings: read-out: apparent Kd; compound concentrations: 100 nM and 1000 nM (sheet 'Samples'), CATDS: 4.6014352292288702E-2; n = 1
# DJA1 = tested on: T1, DJA1; settings: read-out: apparent Kd, compound concentrations: 100 nM and 1000 nM (sheet 'Samples'), n = 1
# T1 construct: gene DNAJA1
# GSK3A = settings: read-out: apparent Kd; compound concentrations: 100 nM and 1000 nM (sheet 'Samples'), CATDS: 0.122036106459496; n = 1
# GSK3B = settings: read-out: apparent Kd; compound concentrations: 100 nM and 1000 nM (sheet 'Samples'), CATDS: 7.9816759037496299E-2; n = 1
# ICK = settings: read-out: apparent Kd; compound concentrations: 100 nM and 1000 nM (sheet 'Samples'), CATDS: 5.6669342720563003E-2; n = 1
# IRAK4 = settings: read-out: apparent Kd; compound concentrations: 100 nM and 1000 nM (sheet 'Samples'), CATDS: 4.1120656288718103E-2; n = 1
# NQO2 = settings: read-out: apparent Kd, compound concentrations: 100 nM and 1000 nM (sheet 'Samples'), n = 1
# PDXK = settings: read-out: apparent Kd; compound concentrations: 100 nM and 1000 nM (sheet 'Samples'), CATDS: 4.47093082107951E-2; n = 1
# PKM = settings: read-out: apparent Kd; compound concentrations: 100 nM and 1000 nM (sheet 'Samples'), CATDS: 4.24178727539107E-2; n = 1
# PRKCA = settings: read-out: apparent Kd; compound concentrations: 100 nM and 1000 nM (sheet 'Samples'), CATDS: 0.16671093509257301; n = 1
# PRKCB = settings: read-out: apparent Kd; compound concentrations: 100 nM and 1000 nM (sheet 'Samples'), CATDS: 0.103401892254312; n = 1
# PRKCD = settings: read-out: apparent Kd; compound concentrations: 100 nM and 1000 nM (sheet 'Samples'), CATDS: 0.14677324190073199; n = 1
# PRKCQ = settings: read-out: apparent Kd; compound concentrations: 100 nM and 1000 nM (sheet 'Samples'), CATDS: 5.3878720766830299E-2; n = 1
# RPS6KA3 = settings: read-out: apparent Kd; compound concentrations: 100 nM and 1000 nM (sheet 'Samples'), CATDS: 4.20026996356445E-2; n = 1
# RPS6KA6 = settings: read-out: apparent Kd; compound concentrations: 100 nM and 1000 nM (sheet 'Samples'), CATDS: 0.184421750918566; n = 1
# RPS6KB1 = settings: read-out: apparent Kd; compound concentrations: 100 nM and 1000 nM (sheet 'Samples'), CATDS: 4.3958496024185799E-2; n = 1
# CSNK1A1 = settings: read-out: apparent Kd, compound concentrations: 100 nM and 1000 nM (sheet 'Samples'), n = 1
# CSNK1D = settings: read-out: apparent Kd, n = 1
# CSNK1E = settings: read-out: apparent Kd, n = 1
# MAPK11 = settings: read-out: apparent Kd, compound concentrations: 100 nM and 1000 nM (sheet 'Samples'), n = 1
# MAPK14 = settings: read-out: apparent Kd, n = 1
# MAPKAPK2 = settings: read-out: apparent Kd, n = 1
# RIPK2 = settings: read-out: apparent Kd; compound concentrations: 100 nM and 1000 nM (sheet 'Samples'), CATDS: 0.10111059470888201; n = 1
# CLK4 = settings: read-out: apparent Kd, compound concentrations: 100 nM and 1000 nM (sheet 'Samples'), n = 1
# CSNK2A1;CSNK2A3 = settings: read-out: apparent Kd; compound concentrations: 100 nM and 1000 nM (sheet 'Samples'), CATDS: 0.28521766566088902; n = 1
# CSNK2A2 = settings: read-out: apparent Kd; compound concentrations: 100 nM and 1000 nM (sheet 'Samples'), CATDS: 0.32436684951211903; n = 1
# DYRK1A = settings: read-out: apparent Kd; compound concentrations: 100 nM and 1000 nM (sheet 'Samples'), CATDS: 0.224085831089785; n = 1
# MAPK10 = settings: read-out: apparent Kd; compound concentrations: 100 nM and 1000 nM (sheet 'Samples'), CATDS: 7.1245555578464306E-2; n = 1
# MERTK = settings: read-out: apparent Kd; compound concentrations: 100 nM and 1000 nM (sheet 'Samples'), CATDS: 0.12955803655980599; n = 1
# PIK3CD = settings: read-out: apparent Kd; compound concentrations: 100 nM and 1000 nM (sheet 'Samples'), CATDS: 0.42646415805735; n = 1
# ILK = settings: read-out: apparent Kd; compound concentrations: 100 nM and 1000 nM (sheet 'Samples'), CATDS: 0.22050260792915999; n = 1
# IRAK3 = settings: read-out: apparent Kd; compound concentrations: 100 nM and 1000 nM (sheet 'Samples'), CATDS: 0.257263100547858; n = 1
# RET = settings: read-out: apparent Kd; compound concentrations: 100 nM and 1000 nM (sheet 'Samples'), CATDS: 0.29305960370360601; n = 1
# [1] = compound concentrations:100 nM and 1000 nM (sheet 'Samples')
smiles,measurement,setting,value
CNCCCn1cc(C2=C(c3cn(C)c4ccccc34)C(=O)NC2=O)c2ccccc21.Cl [RO0318044-001],potency estimated from few doses,COX5A,925 nM
same,potency estimated from few doses,DCTPP1,1150 nM
same,potency estimated from few doses,DJA1; CATDS: 4.4193252056285201E-2,1330 nM
same,potency estimated from few doses,GSK3A,114 nM
same,potency estimated from few doses,GSK3B,263 nM
same,potency estimated from few doses,ICK,610 nM
same,potency estimated from few doses,IRAK4,1750 nM
same,potency estimated from few doses,NQO2; CATDS: 4.4133222473916003E-2,1330 nM
same,potency estimated from few doses,PDXK,1270 nM
same,potency estimated from few doses,PKM,1550 nM
same,potency estimated from few doses,PRKCA,67.8 nM
same,potency estimated from few doses,PRKCB,154 nM
same,potency estimated from few doses,PRKCD,83 nM
same,potency estimated from few doses,PRKCQ,703 nM
same,potency estimated from few doses,RPS6KA3,1610 nM
same,potency estimated from few doses,RPS6KA6,58.2 nM
same,potency estimated from few doses,RPS6KB1,1350 nM
CC1(C)CC(n2cnc(-c3ccc(F)cc3)c2-c2ccnc(N)n2)CC(C)(C)N1 [SB-221466],potency estimated from few doses,CSNK1A1; CATDS: 9.6046167396209803E-2,694 nM
same,potency estimated from few doses,"CSNK1D; compound concentrations: 100 nM and 1000 nM (sheet 'Samples'), CATDS: 0.25228114630202902",37.6 nM
same,potency estimated from few doses,"CSNK1E; compound concentrations: 100 nM and 1000 nM (sheet 'Samples'), CATDS: 0.19281480161649001",65.4 nM
same,potency estimated from few doses,MAPK11; CATDS: 9.0675457178051394E-2,958 nM
same,potency estimated from few doses,"MAPK14; compound concentrations: 100 nM and 1000 nM (sheet 'Samples'), CATDS: 0.38213111916194098",18.8 nM
same,potency estimated from few doses,"MAPKAPK2; compound concentrations: 100 nM and 1000 nM (sheet 'Samples'), CATDS: 0.16941172485113901",89.6 nM
same,potency estimated from few doses,RIPK2,537 nM
N=C1N=C(N)S/C1=C\c1ccc2ncccc2c1 [RO4509407-000],potency estimated from few doses,CLK4; CATDS: 0.20208548416979799,1310 nM
same,potency estimated from few doses,CSNK2A1;CSNK2A3,612 nM
same,potency estimated from few doses,CSNK2A2,488 nM
same,potency estimated from few doses,DYRK1A,1010 nM
CCOc1nccc(-c2c(-c3ccc(F)cc3)ncn2C2CCNCC2)n1 [SB-249175],potency estimated from few doses,CSNK1A1; CATDS: 0.102503652768427,294 nM
same,potency estimated from few doses,"CSNK1D; compound concentrations: 100 nM and 1000 nM (sheet 'Samples'), CATDS: 0.31219473795395603",16.6 nM
same,potency estimated from few doses,"CSNK1E; compound concentrations: 100 nM and 1000 nM (sheet 'Samples'), CATDS: 0.18119769412776501",46.9 nM
same,potency estimated from few doses,DJA1; CATDS: 7.1447025322651805E-2,1630 nM
same,potency estimated from few doses,MAPK10,1660 nM
same,potency estimated from few doses,MAPK11; CATDS: 7.9204394656965396E-2,935 nM
same,potency estimated from few doses,"MAPK14; compound concentrations: 100 nM and 1000 nM (sheet 'Samples'), CATDS: 0.21634918417803001",31.9 nM
same,potency estimated from few doses,"MAPKAPK2; compound concentrations: 100 nM and 1000 nM (sheet 'Samples'), CATDS: 0.24140517483875701",25.8 nM
same,potency estimated from few doses,NQO2; CATDS: 7.6337001924779102E-2,1130 nM
COc1nccc(-c2c(-c3ccc(F)cc3)ncn2CCCN2CCOCC2)n1 [SB-282852],potency estimated from few doses,"CSNK1D; compound concentrations: 100 nM and 1000 nM (sheet 'Samples'), CATDS: 0.15826837082796799",746 nM
same,potency estimated from few doses,"CSNK1E; compound concentrations: 100 nM and 1000 nM (sheet 'Samples'), CATDS: 0.12159851027947199",1580 nM
same,potency estimated from few doses,"MAPK14; compound concentrations: 100 nM and 1000 nM (sheet 'Samples'), CATDS: 0.160477931801707",722 nM
same,potency estimated from few doses,"MAPKAPK2; compound concentrations: 100 nM and 1000 nM (sheet 'Samples'), CATDS: 0.19368451795267799",478 nM
same,potency estimated from few doses,MERTK,1280 nM
same,potency estimated from few doses,PIK3CD,128 nM
COc1cc(/C=N/Nc2ncnc3c2cnn3C(C)C)ccc1O [GW644007X],potency estimated from few doses,CLK4; CATDS: 0.240063768784822,1750 nM
same,potency estimated from few doses,ILK,2110 nM
same,potency estimated from few doses,IRAK3,1520 nM
same,potency estimated from few doses,RET,1190 nM
Fc1ccc(-c2ncn(C3CCNCC3)c2-c2ccnc(Oc3ccc(-c4ccccc4)cc3)n2)cc1 [SB-245391],potency estimated from few doses,CSNK1D; [1],486 nM
same,potency estimated from few doses,CSNK1E; [1],1840 nM
same,potency estimated from few doses,MAPK14; [1],424 nM
same,potency estimated from few doses,MAPKAPK2; [1],116 nM
